# According to PMC11006913:
# Numbering of substitutions follows the chain as printed.
# Experiments:
# Experiment in all cases: PBM; 200 nM protein, PBS
# Conditions in all cases: dsDNA, one strand shown
# NKX2-5 [1] = molecular target: NKX2-5 (Homo sapiens, UniProt P52952 125-210, R139K)
# NKX2-6 [2] = molecular target: T1, NKX2-6 (Homo sapiens, UniProt A6NCS4 118-204, R150C)
# T1 sequence: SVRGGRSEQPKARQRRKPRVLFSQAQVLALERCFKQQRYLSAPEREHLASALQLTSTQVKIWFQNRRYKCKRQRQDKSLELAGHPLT
# NKX3-2 [3] = molecular target: NKX3-2 (Homo sapiens, UniProt P78367 192-278, P234S)
# NKX2-5 [4] = molecular target: NKX2-5 (Homo sapiens, UniProt P52952 125-210)
# NKX3-2 [5] = molecular target: NKX3-2 (Homo sapiens, UniProt P78367 192-278)
# NKX2-6 [6] = molecular target: T2, NKX2-6 (Homo sapiens, UniProt A6NCS4 118-204)
# T2 sequence: T1 sequence with C33R
# NKX2-6 [7] = molecular target: T3, NKX2-6 (Homo sapiens, UniProt A6NCS4 118-204, F151L)
# T3 sequence: T1 sequence with C33R, F34L
# NKX2-4 = molecular target: T4, NKX2-4 (Homo sapiens, UniProt Q9H2Z4 175-261, R246Q)
# T4 sequence: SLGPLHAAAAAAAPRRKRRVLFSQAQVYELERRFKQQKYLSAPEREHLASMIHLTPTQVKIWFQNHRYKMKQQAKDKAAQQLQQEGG
# MSX2 [8] = molecular target: MSX2 (Homo sapiens, UniProt P35548 130-214, R199I)
# MSX2 [9] = molecular target: MSX2 (Homo sapiens, UniProt P35548 130-214)
# MSX2 [10] = molecular target: MSX2 (Homo sapiens, UniProt P35548 130-214, F161Y)
# HOXD13 [11] = molecular target: HOXD13 (Homo sapiens, UniProt P35453 263-343, T313R)
# PITX2 = PITX2 (Homo sapiens, UniProt Q99697 72-157)
# HOXD13 [12] = molecular target: HOXD13 (Homo sapiens, UniProt P35453 263-343)
# HOXD13 [13] = molecular target: HOXD13 (Homo sapiens, UniProt P35453 263-343, T313A)
# ALX1 [14] = molecular target: ALX1 (Homo sapiens, UniProt Q15699 118-204, L144V)
# ALX1 [15] = molecular target: ALX1 (Homo sapiens, UniProt Q15699 118-204, L144R)
# ALX1 [16] = molecular target: ALX1 (Homo sapiens, UniProt Q15699 118-204)
# Sequence of ALX1 (Homo sapiens, UniProt Q15699 118-204) (Q15699 118-204): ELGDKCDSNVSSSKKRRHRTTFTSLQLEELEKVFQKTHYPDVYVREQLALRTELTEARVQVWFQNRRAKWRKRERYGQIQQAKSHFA
# Sequence of NKX2-5 (Homo sapiens, UniProt P52952 125-210, R139K) (P52952 125-210 R139K): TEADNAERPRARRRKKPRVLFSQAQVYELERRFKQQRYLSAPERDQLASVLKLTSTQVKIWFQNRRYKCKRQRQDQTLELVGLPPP
# Sequence of NKX3-2 (Homo sapiens, UniProt P78367 192-278, P234S) (P78367 192-278 P234S): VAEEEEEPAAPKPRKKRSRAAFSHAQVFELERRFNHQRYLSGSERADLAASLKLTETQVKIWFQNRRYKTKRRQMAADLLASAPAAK
# Sequence of NKX3-2 (Homo sapiens, UniProt P78367 192-278) (P78367 192-278): as the sequence (P78367 192-278 P234S) above, with S43P counted along it
# Sequence of NKX2-5 (Homo sapiens, UniProt P52952 125-210) (P52952 125-210): as the sequence (P52952 125-210 R139K) above, with K15R counted along it
# Sequence of HOXD13 (Homo sapiens, UniProt P35453 263-343) (P35453 263-343): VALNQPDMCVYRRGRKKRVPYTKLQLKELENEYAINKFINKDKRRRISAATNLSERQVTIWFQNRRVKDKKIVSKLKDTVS
# Sequence of HOXD13 (Homo sapiens, UniProt P35453 263-343, T313A) (P35453 263-343 T313A): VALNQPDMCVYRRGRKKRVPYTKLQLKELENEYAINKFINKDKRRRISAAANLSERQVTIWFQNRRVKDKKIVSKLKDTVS
# Sequence of HOXD13 (Homo sapiens, UniProt P35453 263-343, T313R) (P35453 263-343 T313R): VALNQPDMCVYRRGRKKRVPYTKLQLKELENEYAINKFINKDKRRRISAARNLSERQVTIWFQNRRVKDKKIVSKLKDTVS
# Sequence of MSX2 (Homo sapiens, UniProt P35548 130-214) (P35548 130-214): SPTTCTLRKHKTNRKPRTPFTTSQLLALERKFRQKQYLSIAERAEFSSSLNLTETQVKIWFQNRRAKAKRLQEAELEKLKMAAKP
# Sequence of ALX1 (Homo sapiens, UniProt Q15699 118-204, L144R) (Q15699 118-204 L144R): as the sequence (Q15699 118-204) above, with L27R counted along it
# Sequence of MSX2 (Homo sapiens, UniProt P35548 130-214, R199I) (P35548 130-214 R199I): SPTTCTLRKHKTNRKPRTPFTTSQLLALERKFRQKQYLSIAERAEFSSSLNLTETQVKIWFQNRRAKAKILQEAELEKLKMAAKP
# Sequence of MSX2 (Homo sapiens, UniProt P35548 130-214, F161Y) (P35548 130-214 F161Y): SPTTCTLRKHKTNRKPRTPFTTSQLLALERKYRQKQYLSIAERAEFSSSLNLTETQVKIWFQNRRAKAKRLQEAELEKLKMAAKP
# Sequence of ALX1 (Homo sapiens, UniProt Q15699 118-204, L144V) (Q15699 118-204 L144V): as the sequence (Q15699 118-204) above, with L27V counted along it
sequence,measurement,setting,value
AAGTGGGC,binding signal,NKX2-5 [1],"12.4 upbm affinity estimate (log intensity, higher = more binding, comparable within an allelic series)"
same,binding signal,NKX2-6 [2],"11.5 upbm affinity estimate (log intensity, higher = more binding, comparable within an allelic series)"
same,binding signal,NKX3-2 [3],"12.8 upbm affinity estimate (log intensity, higher = more binding, comparable within an allelic series)"
same,binding signal,NKX2-5 [4],"12.3 upbm affinity estimate (log intensity, higher = more binding, comparable within an allelic series)"
same,binding signal,NKX3-2 [5],"12.9 upbm affinity estimate (log intensity, higher = more binding, comparable within an allelic series)"
CTAAGTAC,binding signal,NKX2-5 [1],"12.3 upbm affinity estimate (log intensity, higher = more binding, comparable within an allelic series)"
same,binding signal,NKX2-6 [2],"11.7 upbm affinity estimate (log intensity, higher = more binding, comparable within an allelic series)"
same,binding signal,NKX2-6 [6],"13.4 upbm affinity estimate (log intensity, higher = more binding, comparable within an allelic series)"
same,binding signal,NKX2-6 [7],"10.5 upbm affinity estimate (log intensity, higher = more binding, comparable within an allelic series)"
same,binding signal,NKX3-2 [3],"12.5 upbm affinity estimate (log intensity, higher = more binding, comparable within an allelic series)"
same,binding signal,NKX2-5 [4],"12.2 upbm affinity estimate (log intensity, higher = more binding, comparable within an allelic series)"
same,binding signal,NKX3-2 [5],"12.6 upbm affinity estimate (log intensity, higher = more binding, comparable within an allelic series)"
CACTTGTA,binding signal,NKX2-5 [1],"12.5 upbm affinity estimate (log intensity, higher = more binding, comparable within an allelic series)"
same,binding signal,NKX2-6 [2],"11.6 upbm affinity estimate (log intensity, higher = more binding, comparable within an allelic series)"
same,binding signal,NKX2-6 [6],"13.4 upbm affinity estimate (log intensity, higher = more binding, comparable within an allelic series)"
same,binding signal,NKX2-4,"12.9 upbm affinity estimate (log intensity, higher = more binding, comparable within an allelic series)"
same,binding signal,NKX2-6 [7],"10.7 upbm affinity estimate (log intensity, higher = more binding, comparable within an allelic series)"
same,binding signal,NKX2-5 [4],"12.3 upbm affinity estimate (log intensity, higher = more binding, comparable within an allelic series)"
CTGGCCGA,binding signal,NKX2-5 [1],"8.94 upbm affinity estimate (log intensity, higher = more binding, comparable within an allelic series)"
same,binding signal,NKX2-6 [2],"9.45 upbm affinity estimate (log intensity, higher = more binding, comparable within an allelic series)"
same,binding signal,NKX2-5 [4],"8.74 upbm affinity estimate (log intensity, higher = more binding, comparable within an allelic series)"
CACTTACC,binding signal,NKX2-5 [1],"12.4 upbm affinity estimate (log intensity, higher = more binding, comparable within an allelic series)"
same,binding signal,NKX2-6 [2],"11.6 upbm affinity estimate (log intensity, higher = more binding, comparable within an allelic series)"
same,binding signal,NKX2-6 [6],"13.4 upbm affinity estimate (log intensity, higher = more binding, comparable within an allelic series)"
same,binding signal,NKX2-6 [7],"10.7 upbm affinity estimate (log intensity, higher = more binding, comparable within an allelic series)"
same,binding signal,NKX3-2 [3],"12.7 upbm affinity estimate (log intensity, higher = more binding, comparable within an allelic series)"
same,binding signal,NKX2-5 [4],"12.3 upbm affinity estimate (log intensity, higher = more binding, comparable within an allelic series)"
same,binding signal,NKX3-2 [5],"12.8 upbm affinity estimate (log intensity, higher = more binding, comparable within an allelic series)"
GAAGTGGA,binding signal,NKX2-5 [1],"11.7 upbm affinity estimate (log intensity, higher = more binding, comparable within an allelic series)"
same,binding signal,NKX2-6 [2],"11.3 upbm affinity estimate (log intensity, higher = more binding, comparable within an allelic series)"
same,binding signal,NKX3-2 [3],"12.5 upbm affinity estimate (log intensity, higher = more binding, comparable within an allelic series)"
same,binding signal,NKX2-5 [4],"11.8 upbm affinity estimate (log intensity, higher = more binding, comparable within an allelic series)"
same,binding signal,NKX3-2 [5],"12.6 upbm affinity estimate (log intensity, higher = more binding, comparable within an allelic series)"
ACAATTAC,binding signal,NKX2-5 [1],"10.9 upbm affinity estimate (log intensity, higher = more binding, comparable within an allelic series)"
same,binding signal,MSX2 [8],"12.3 upbm affinity estimate (log intensity, higher = more binding, comparable within an allelic series)"
same,binding signal,MSX2 [9],"13.5 upbm affinity estimate (log intensity, higher = more binding, comparable within an allelic series)"
same,binding signal,MSX2 [10],"13.2 upbm affinity estimate (log intensity, higher = more binding, comparable within an allelic series)"
same,binding signal,NKX2-5 [4],"11 upbm affinity estimate (log intensity, higher = more binding, comparable within an allelic series)"
GCACTTAC,binding signal,NKX2-5 [1],"12.3 upbm affinity estimate (log intensity, higher = more binding, comparable within an allelic series)"
same,binding signal,NKX2-6 [2],"11.6 upbm affinity estimate (log intensity, higher = more binding, comparable within an allelic series)"
same,binding signal,NKX2-6 [6],"13.3 upbm affinity estimate (log intensity, higher = more binding, comparable within an allelic series)"
same,binding signal,NKX2-6 [7],"10.6 upbm affinity estimate (log intensity, higher = more binding, comparable within an allelic series)"
same,binding signal,NKX3-2 [3],"12.7 upbm affinity estimate (log intensity, higher = more binding, comparable within an allelic series)"
same,binding signal,NKX3-2 [5],"12.8 upbm affinity estimate (log intensity, higher = more binding, comparable within an allelic series)"
CAGCGTCC,binding signal,NKX2-5 [1],"8.7 upbm affinity estimate (log intensity, higher = more binding, comparable within an allelic series)"
same,binding signal,NKX2-6 [2],"9.46 upbm affinity estimate (log intensity, higher = more binding, comparable within an allelic series)"
same,binding signal,NKX2-5 [4],"8.65 upbm affinity estimate (log intensity, higher = more binding, comparable within an allelic series)"
CGGTGGAG,binding signal,NKX2-5 [1],"8.95 upbm affinity estimate (log intensity, higher = more binding, comparable within an allelic series)"
same,binding signal,HOXD13 [11],"9.59 upbm affinity estimate (log intensity, higher = more binding, comparable within an allelic series)"
same,binding signal,PITX2,"8.06 upbm affinity estimate (log intensity, higher = more binding, comparable within an allelic series)"
same,binding signal,HOXD13 [12],"9.6 upbm affinity estimate (log intensity, higher = more binding, comparable within an allelic series)"
same,binding signal,HOXD13 [13],"9.64 upbm affinity estimate (log intensity, higher = more binding, comparable within an allelic series)"
same,binding signal,NKX2-5 [4],"9.08 upbm affinity estimate (log intensity, higher = more binding, comparable within an allelic series)"
CAGGTCGC,binding signal,NKX2-5 [1],"9.22 upbm affinity estimate (log intensity, higher = more binding, comparable within an allelic series)"
same,binding signal,HOXD13 [11],"9.62 upbm affinity estimate (log intensity, higher = more binding, comparable within an allelic series)"
same,binding signal,HOXD13 [12],"9.82 upbm affinity estimate (log intensity, higher = more binding, comparable within an allelic series)"
same,binding signal,HOXD13 [13],"9.97 upbm affinity estimate (log intensity, higher = more binding, comparable within an allelic series)"
same,binding signal,NKX2-5 [4],"9.21 upbm affinity estimate (log intensity, higher = more binding, comparable within an allelic series)"
AAGTGGGT,binding signal,NKX2-5 [1],"12.4 upbm affinity estimate (log intensity, higher = more binding, comparable within an allelic series)"
same,binding signal,NKX2-6 [2],"11.6 upbm affinity estimate (log intensity, higher = more binding, comparable within an allelic series)"
same,binding signal,NKX2-6 [6],"13.5 upbm affinity estimate (log intensity, higher = more binding, comparable within an allelic series)"
same,binding signal,NKX2-6 [7],"10.5 upbm affinity estimate (log intensity, higher = more binding, comparable within an allelic series)"
same,binding signal,NKX3-2 [3],"12.7 upbm affinity estimate (log intensity, higher = more binding, comparable within an allelic series)"
same,binding signal,NKX2-5 [4],"12.3 upbm affinity estimate (log intensity, higher = more binding, comparable within an allelic series)"
same,binding signal,NKX3-2 [5],"12.8 upbm affinity estimate (log intensity, higher = more binding, comparable within an allelic series)"
AGTCCTTA,binding signal,NKX2-5 [1],"11.3 upbm affinity estimate (log intensity, higher = more binding, comparable within an allelic series)"
same,binding signal,NKX2-6 [2],"10.8 upbm affinity estimate (log intensity, higher = more binding, comparable within an allelic series)"
same,binding signal,NKX2-5 [4],"11.2 upbm affinity estimate (log intensity, higher = more binding, comparable within an allelic series)"
CCTCCGGA,binding signal,NKX2-5 [1],"8.88 upbm affinity estimate (log intensity, higher = more binding, comparable within an allelic series)"
same,binding signal,NKX2-6 [2],"9.54 upbm affinity estimate (log intensity, higher = more binding, comparable within an allelic series)"
same,binding signal,NKX2-5 [4],"8.86 upbm affinity estimate (log intensity, higher = more binding, comparable within an allelic series)"
AAGTGGCG,binding signal,NKX2-5 [1],"12.2 upbm affinity estimate (log intensity, higher = more binding, comparable within an allelic series)"
same,binding signal,NKX2-6 [2],"11.6 upbm affinity estimate (log intensity, higher = more binding, comparable within an allelic series)"
same,binding signal,NKX3-2 [3],"12.7 upbm affinity estimate (log intensity, higher = more binding, comparable within an allelic series)"
same,binding signal,NKX2-5 [4],"12.2 upbm affinity estimate (log intensity, higher = more binding, comparable within an allelic series)"
same,binding signal,NKX3-2 [5],"12.8 upbm affinity estimate (log intensity, higher = more binding, comparable within an allelic series)"
ACACGTGT,binding signal,NKX2-5 [1],"9.32 upbm affinity estimate (log intensity, higher = more binding, comparable within an allelic series)"
same,binding signal,ALX1 [14],"6.61 upbm affinity estimate (log intensity, higher = more binding, comparable within an allelic series)"
same,binding signal,ALX1 [15],"6.61 upbm affinity estimate (log intensity, higher = more binding, comparable within an allelic series)"
same,binding signal,ALX1 [16],"6.65 upbm affinity estimate (log intensity, higher = more binding, comparable within an allelic series)"
same,binding signal,NKX2-5 [4],"9.25 upbm affinity estimate (log intensity, higher = more binding, comparable within an allelic series)"
GCGGCCAC,binding signal,NKX2-5 [1],"8.75 upbm affinity estimate (log intensity, higher = more binding, comparable within an allelic series)"
same,binding signal,NKX2-6 [2],"9.34 upbm affinity estimate (log intensity, higher = more binding, comparable within an allelic series)"
same,binding signal,NKX2-5 [4],"8.78 upbm affinity estimate (log intensity, higher = more binding, comparable within an allelic series)"
CAAGTGGG,binding signal,NKX2-5 [1],"12.3 upbm affinity estimate (log intensity, higher = more binding, comparable within an allelic series)"
same,binding signal,NKX2-6 [2],"11.7 upbm affinity estimate (log intensity, higher = more binding, comparable within an allelic series)"
same,binding signal,NKX2-5 [4],"12.3 upbm affinity estimate (log intensity, higher = more binding, comparable within an allelic series)"
GGCTATTA,binding signal,NKX2-5 [1],"10.7 upbm affinity estimate (log intensity, higher = more binding, comparable within an allelic series)"
same,binding signal,NKX2-5 [4],"10.6 upbm affinity estimate (log intensity, higher = more binding, comparable within an allelic series)"
CACGTCCC,binding signal,NKX2-5 [1],"8.94 upbm affinity estimate (log intensity, higher = more binding, comparable within an allelic series)"
same,binding signal,NKX2-5 [4],"8.96 upbm affinity estimate (log intensity, higher = more binding, comparable within an allelic series)"
CCCGTCAG,binding signal,NKX2-5 [1],"9.01 upbm affinity estimate (log intensity, higher = more binding, comparable within an allelic series)"
same,binding signal,NKX2-5 [4],"9.04 upbm affinity estimate (log intensity, higher = more binding, comparable within an allelic series)"
CCGCACGG,binding signal,NKX2-5 [1],"8.63 upbm affinity estimate (log intensity, higher = more binding, comparable within an allelic series)"
same,binding signal,NKX2-5 [4],"8.62 upbm affinity estimate (log intensity, higher = more binding, comparable within an allelic series)"
ATCCTTAG,binding signal,NKX2-5 [1],"10.5 upbm affinity estimate (log intensity, higher = more binding, comparable within an allelic series)"
same,binding signal,NKX2-5 [4],"10.5 upbm affinity estimate (log intensity, higher = more binding, comparable within an allelic series)"
